Source: PubChem (National Center for Advancing Translational Sciences (NCATS))
Rab9 promoter act: activators of Rab9 promoter. Huh7 Rab9 promoter-luciferase reporter, luminescence, 24 h. Potency, µM (highest dose often 9.22 µM), inactives show at the top dose activation, negative = inhibition, hits mostly activators. actives 2.8% (n = 320,000). AID 485297; further: % of control where 0% means no effect; nearly all actives have a fitted effect of over 60% in size
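Stable Rab9-luc Huh7, 1500 cells/well, 2 h settle; cmpd in DMSO, 24 h, 37 °C/5% CO2; luciferase reagent 10 min RT; luminescence.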
Luc counter: Kinase-Glo luciferase inhibition (counter-screen). actives 0.28% (n = 200,000). Kinase-Glo luciferase, ATP luminescence, 8 min. AID 1379. Potency, µM (top dose mostly 38.3 µM), for inactives: at the top dose activity change, negative = inhibition, hits mostly inhibitors. Q27757; further: on the % scale 0 is the no-effect control and ±100 the full control effect; nearly all actives have a fitted effect of over 60% in size
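Recombinant Kinase-Glo luciferase, 10 uM ATP (linear range), luciferin; imidazole pH 7.2 / KCl / MgCl2 / Tween / BSA buffer; 8 min RT; luminescence.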
ELG1 genotox: inducers of genotoxicity in HEK293T ELG1-luciferase cells; HEK293T ELG1-luciferase reporter, luminescence, 16 h; Potency, µM (doses to about 46 µM), inactives show at the top dose activity change, positive = activation, actives largely listed as activators; actives 1.3% (n = 330,000); further: % of control where 0% means no effect; nearly all actives have a fitted effect of over 60% in size
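HEK293T cells expressing luciferase-tagged ELG1 were exposed to compound or DMSO vehicle for 16 hr at 37 °C and 5% CO2. Luciferase activity was then measured with ONE-Glo after 30 min at room temperature.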
SMN2 splice up: increases expression of the SMN2 splice variant; HEK293 SMN2-luciferase splicing reporter, luminescence, 30-36 h; AID 1458; Potency, µM (top dose mostly 46.1 µM), for the others: top-dose activity change, positive = activation, hits mostly activators; actives 2.8% (n = 210,000); further: % of control where 0% means no effect; nearly all actives have a fitted effect of over 55% in size
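HEK293 cells carry an SMN2 […]–luciferase reporter in which exon 7 inclusion puts luciferase in frame. Cells were plated 10-12 h before compound addition, then incubated 30-36 h at 37C. ONE-Glo luminescence was read; sodium butyrate at 4.5 mM final served as control.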
NPC1 promoter act: activates the NPC1 promoter | Huh7 NPC1 promoter luciferase reporter, 24 h | Potency, µM (top dose mostly 9.22 µM), for the others: at the highest dose activation, actives largely listed as activators | actives 2.4% (n = 320,000); further: % of control where 0% means no effect; nearly all actives have a fitted effect of over 60% in size
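Quantitative HTS used a cell-based reporter: Huh7 cells stably bearing the NPC1 promoter upstream of luciferase were treated with compounds for 24 h, and promoter activation was read as luminescence.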
FLuc modulator: counter-screen for miR-21 project: firefly luciferase inhibitors or activators; P08659; purified FLuc, Km substrates, luminescence inhibition; Potency, µM (top dose mostly 57.5 µM), inactives show at the highest dose activity change, negative = inhibition, actives largely listed as inhibitors; actives 6.9% (n = 360,000); AID 588342;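 further: plate controls were vehicle for no effect and reference inhibitor for full effect; nearly all actives have a fitted effect of over 55% in size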
Target sequence (P08659 whole entry, looked up): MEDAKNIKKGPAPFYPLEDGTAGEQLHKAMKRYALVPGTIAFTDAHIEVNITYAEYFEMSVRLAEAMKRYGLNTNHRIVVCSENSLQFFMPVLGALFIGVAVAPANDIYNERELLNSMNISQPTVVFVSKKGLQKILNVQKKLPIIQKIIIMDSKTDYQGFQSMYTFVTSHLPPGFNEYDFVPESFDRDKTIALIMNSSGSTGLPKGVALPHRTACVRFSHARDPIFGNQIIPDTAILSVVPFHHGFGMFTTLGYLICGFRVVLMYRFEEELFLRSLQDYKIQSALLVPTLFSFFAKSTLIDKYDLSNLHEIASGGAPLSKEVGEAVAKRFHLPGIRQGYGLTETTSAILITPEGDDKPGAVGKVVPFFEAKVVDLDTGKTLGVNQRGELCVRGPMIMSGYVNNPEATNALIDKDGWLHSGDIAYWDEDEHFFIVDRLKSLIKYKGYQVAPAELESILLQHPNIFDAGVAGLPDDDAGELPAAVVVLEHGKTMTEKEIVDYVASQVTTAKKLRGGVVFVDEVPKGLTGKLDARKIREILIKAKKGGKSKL
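Purified P. pyralis luciferase, 10 nM final, with Km-level 10 uM D-luciferin and 10 uM ATP in 50 mM Tris acetate pH 7.5, 10 mM Mg acetate, 0.01% Tween-20, 0.05% BSA; 6-point qHTS titration about 60 µM downward; luminescence read.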
Numbers without * were called inactive; ? = inconclusive; · = no result shown; [ ] = dose if it differs, or a comment. Shown are actives, neighbours in structure and some others; about 7.5% of the full set was active somewhere. The call rests on the fitted dose curve; in most records, active means well fitted curve in the direction sought with a large enough effect; inconclusive means small, poorly fitted or top-dose-only effect, or another doubt; inactive means no such curve, though single readings can be large; an effect the other way counts as inactive or inconclusive. Potency means the concentration at half of the fitted maximal effect.

SMILES | Rab9 promoter act | Luc counter | ELG1 genotox | SMN2 splice up | NPC1 promoter act | FLuc modulator
O=C(Nc1cccnc1)c1ccc(CSc2ccccc2)cc1 | 24% | · | 9% | · | 2% | -16%
O=C(NCC1CCCO1)C1CCN(C(=O)c2ccc(Cl)cc2)CC1 (stereo not drawn) | -19% | -3% | 2% | -16% | 0% | 2%
CN(C(=O)/C=C/c1ccc2c(c1)OCO2)c1ccccc1 | ? | 0% | 8% | ? | ? | ?
CCC(=O)NNc1nc2c(F)cc(F)cc2s1 | 0% | -4% | 3% | 7% | -1% | 3%
CCOc1ccc(/C=N/NC(=O)c2csc(C)c2C)c(OCC)c1 | 0% | -1% | 1% | -14% | -2% | -17%
Cn1cccc1-c1cc2n(n1)CCC(=O)N2CC(=O)Nc1ccc(F)cc1Cl | · | · | · | · | · | -3%
CCCCC/C=C\C\C=C/C=C/C=C/[C@@H](O)[C@@H](O)CCCC(=O)O | · | 0% | · | -1% | · | ·
C(=N\Nc1nc(N2CCCC2)nc(N2CCCC2)n1)/c1cccnc1 | -6% | 1% | -12% | -23% | -5% | 4%
O=C1C(=Cc2cccn2-c2ccc(O)cc2)C(=O)c2ccccc21 | 0% | -3% | 1% | 5% | -1% | 3.4µM*
CCc1ccc(CNC(=O)CCC(=O)N2Cc3cccc(OC)c3Oc3ncccc32)cc1 | -1% | · | -1%[9.26 µM] | · | 0% | -1%
COc1ccccc1C(=O)COC(=O)/C=C/c1ccccc1 | 26% | · | 20% | · | 26% | 13µM*
COc1cccc(-c2noc(-c3cc(C(C)C)[nH]n3)n2)c1OC | · | · | · | · | · | 17µM*
Cc1nc2cc(N=NC3=C(O)CCCC3=O)ccc2s1 | 16% | -18% | ? | ? | 10% | 13µM*
Cc1c(/C=N/n2cnnc2)c2ccccc2n1C | -3% | 1% | -3% | 15% | -2% | 2%
COc1ccc(OCCSc2ncnc3nc[nH]c23)cc1 | ? | 2% | ? | -18% | ? | 17µM*
Cc1ccc(-c2n[nH]c3c2C(c2cccc(O)c2)N(c2ccc(C(=O)O)cc2)C3=O)cc1 (stereo not drawn) | -2% | · | 1% | 4% | -2% | 8.5µM*
CCc1ccc(NC(=O)CSc2nc(CSc3ccc(C)cc3)cc(=O)[nH]2)cc1 | -3% | · | 6% | · | -6% | 19µM*
COc1ccc2c(c1OC)C(=O)N1c3ccccc3SC21 (stereo not drawn) | 2.8µM* | -3% | ? | 11µM* | 2.5µM* | 2.4µM*
Cc1cccc(-c2nnc(-c3ccc(N)cc3)o2)c1 | 2.8µM* | -19% | ? | 4.5µM* | ? | 3.4µM*
C=CCN(c1ccccc1)S(=O)(=O)c1cccc(C(=O)Nc2ccc(N3CCOCC3)cc2)c1 | -3% | · | -11% | · | -4% | -16%
Oc1[nH]c2ccccc2c1N=Nc1nc2ccccc2s1 | 1.1µM* | -11% | 0.46µM* | 2.5µM* | 3.5µM* | 1.3µM*
Oc1c(N=Nc2ccc(F)cc2)ccc2ccccc12 | 4.5µM* | · | 2.1µM* | · | 3.2µM* | 0.6µM*
O=C(/C=C\NCC(=O)c1ccccc1)c1ccc2ccccc2c1 | 16% | · | 10% | · | 17% | 27µM*
O=C(NCCc1ccccc1)c1ccc(NCC2CCCO2)c([N+](=O)[O-])c1 (stereo not drawn) | ? | 5% | ? | 10µM* | ? | ?
COc1cccc(NC(=O)CSc2nc3ccccc3c(=O)n2C)c1 | -13% | · | -7% | · | -4% | 2%
SMILES | Rab9 promoter act | Luc counter | ELG1 genotox | SMN2 splice up | NPC1 promoter act | FLuc modulator
Cc1ccc(-c2cc(C(=O)Nc3cc(C)ccc3O)no2)cc1 | ? | · | 9% | · | ? | ?
COc1ccccc1CNC(=O)c1oc2ccc3c(c2c1C)C(=O)CC(C)(C)O3 | · | · | · | 13% | · | 5.4µM*
C=CCn1c(C)cc(C(=O)Cn2nc(C(=O)O)c3ccccc3c2=O)c1C | ? | -2% | ? | 11µM* | ? | 0.48µM*
Cc1ccc(-c2[nH]nc3c2C(c2cccnc2)C(C#N)=C(N)O3)cc1 (stereo not drawn) | -2% | · | · | · | -4% | -8%
Cc1nc(-c2ccc(Cl)cc2)sc1C(=O)O | ? | -1% | ? | 11µM* | ? | 15µM*
CCOc1ccc(NC(=O)c2ccco2)cc1 | 0.63µM* | -22% | ? | 10µM* | 0.71µM* | 4.8µM*
COc1ccc(C(=O)Nc2nc(-c3cccs3)c(NC(C)=O)s2)cc1 | 24% | 6% | 16% | 0% | -2% | -3%
COc1ccc(-c2cc(C(=O)N3CCCC3)no2)cc1 | 0.63µM* | · | 2.9µM* | · | 0.4µM* | 1.2µM*
C[C@@]12CCC(OC(=O)c3ccccc3)CC1CCc1ccccc12 (stereo partly drawn) | · | 0% | · | -5% | · | ·
C/C(=N/NC(=O)c1ccco1)c1cccc(NC(=O)c2ccc(C)o2)c1 | 19% | -4% | 5% | 17% | -1% | 15µM*
O=C(O)C/C(=C\c1cccc(NC(=O)c2ccccc2Cl)c1)c1nc2ccccc2s1 | 2% | · | 4% | · | -2% | ?
O=C(COC(=O)CNC(=O)c1sc2ccccc2c1Cl)NC1CCS(=O)(=O)C1 (stereo not drawn) | 2% | · | -2% | · | -1% | 17µM*
O=C(O)c1ccc(/C=N\Nc2ccc(S(=O)(=O)N3CCOCC3)cc2[N+](=O)[O-])cc1 | -3% | · | 3% | · | 1% | -3%
c1ccc(Nc2nc(-c3cccnc3)cs2)nc1 | 0.56µM* | -22% | ? | 11µM* | 1µM* | 1.5µM*
Cc1cc(N2CCC(C)CC2)nc2ccc(NC(=O)CCC(=O)N3CCN(c4ccccc4F)CC3)cc12 | · | · | · | -12% | · | 4.8µM*
COC(=O)c1ccccc1NC(=O)COc1ccccc1 | 7% | 9% | 16% | 8% | 7% | ?
CC(=O)N/N=C\c1ccccc1OC/C=C/c1ccccc1 | 27% | · | 16µM* | · | ? | -17%
CN(C)c1ccc(C(=O)c2ccc(O)cc2O)cc1 | 21% | -3% | ? | ? | ? | 11µM*
COCc1nc2oc3ccccc3c(=O)c2cc1C(=O)OC | 4.5µM* | · | ? | · | ? | 15µM*
O=C(CSc1ncccn1)NCc1ccccc1Cl | 1.4µM* | -3% | 18µM* | 13µM* | 4µM* | 27µM*
O=C(/C=C/c1ccc2c(c1)OCO2)c1ccc[nH]1 | ? | -18% | ? | 16µM* | 3.2µM* | 2.1µM*
COc1ccc(/C=N/NC(=O)CN2CCCC2)cc1 | 0% | · | -4% | · | 7% | -3%
CC(OC(=O)Cc1ccc(Cl)cc1)C(=O)NC1CCCCC1C (stereo not drawn) | -2% | · | -2% | · | 2% | 0%
